# Source: PubChem BioAssay (EPA / NIEHS)
# Activity calls are given as the source filed them. The calls were made as follows: active = hit-call score of the fitted dose curve at least 0.9, where 1 is the maximum; inactive = score below 0.9.
# Experiments:
# Details in all cases: mRNA level, 48 h; actives raise or lower the signal
# [1] = read-out: catalase (CAT), CAT (gene 847); assay: LTEA_HepaRG_CAT: Life Technologies and Expression Analysis (LTEA) Assay for catalase (CAT) using HepaRG (AID 2283452)
# Summary of the method: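 HepaRG cells in serum-free induction medium, 0.5% DMSO vehicle, exposed 48 h in duplicate over 8 half-log concentrations from 100 uM. CAT mRNA measured by qRT-PCR, normalized to ACTB, GAPDH, POLR2A; bidirectional fit versus DMSO.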
# [2] = read-out: flavin-containing dimethylaniline monooxygenases 3 (FMO3), FMO3 (gene 2328); assay: LTEA_HepaRG_FMO3: Life Technologies and Expression Analysis (LTEA) Assay for flavin-containing dimethylaniline monooxygenases 3 (FMO3) using HepaRG (AID 2283453);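 as to AC50: differentiated human HepaRG liver cells in serum-free induction medium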
# Summary of the method: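 FMO3 transcript quantified by TaqMan qRT-PCR against three housekeeping genes after 48 h chemical exposure of HepaRG cells. Eight-point half-log series, top 100 uM, 0.5% DMSO vehicle; phenobarbital 1mM induction control; up- or down-regulation fitted.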
# [3] = read-out: Cytochrome P450 (CYP1A1), CYP1A1 (gene 1543); assay: LTEA_HepaRG_CYP1A1: Life Technologies and Expression Analysis (LTEA) Assay for Cytochrome P450 (CYP1A1) using HepaRG (AID 2283454)
# Summary of the method: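 Using HepaRG cultures with 0.5% DMSO as vehicle, eight-concentration exposures (max 100 uM) lasted 48 h. Transcript levels were measured by TaqMan qRT-PCR and normalized to ACTB, GAPDH and POLR2A.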
# [4] = read-out: CFLAR gene, CFLAR (gene 8837); assay: LTEA_HepaRG_CFLAR: Life Technologies and Expression Analysis (LTEA) Assay for CFLAR gene using HepaRG (AID 2283455)
# Summary of the method: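 qRT-PCR read-out (Fluidigm/TaqMan) of CFLAR mRNA, normalized to three housekeeping genes, in differentiated human HepaRG cells after 48 h chemical exposure; 8-point half-log series from 100 uM in 0.5% DMSO; bidirectional curve fitting versus DMSO.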
# [5] = read-out: Forkhead box O1 (FOXO1), FOXO1 (gene 2308); assay: LTEA_HepaRG_FOXO1: Life Technologies and Expression Analysis (LTEA) Assay for Forkhead box O1 (FOXO1) using HepaRG (AID 2283456)
# Summary of the method: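 HepaRG, 48 h exposure, 8-pt half-log series from 100 uM in 0.5% DMSO, duplicates; Fluidigm qRT-PCR mRNA, housekeeping-normalised; bidirectional fit vs DMSO baseline.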
# [6] = read-out: growth arrest and DNA damage 45 (GADD45A), GADD45A (gene 1647); assay: LTEA_HepaRG_GADD45A: Life Technologies and Expression Analysis (LTEA) Assay for growth arrest and DNA damage 45 (GADD45A) using HepaRG (AID 2283458)
# Summary of the method: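 GADD45A expression was measured by TaqMan qRT-PCR against three housekeeping genes (ACTB, GAPDH, POLR2A) after 48 h treatment of HepaRG cells. Eight-point half-log series up to 100 uM in 0.5% DMSO, run in duplicate.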
# [7] = read-out: Forkhead box O3 (FOXO3), FOXO3 (gene 2309); assay: LTEA_HepaRG_FOXO3: Life Technologies and Expression Analysis (LTEA) Assay for Forkhead box O3 (FOXO3) using HepaRG (AID 2283459)
# Summary of the method: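 qRT-PCR readout of FOXO3 transcript, normalized to three housekeeping genes (ACTB, GAPDH, POLR2A); gain or loss fitted against 0.5% DMSO vehicle. HepaRG cells, 48 h chemical exposure, 8-point half-log series, top 100 uM.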
# [8] = read-out: ABC Transporter (ABCB1), ABCB1 (gene 5243); assay: LTEA_HepaRG_ABCB1: Life Technologies and Expression Analysis (LTEA) Assay for ABC Transporter (ABCB1) using HepaRG (AID 2283460)
# Summary of the method: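 HepaRG, 48 h exposure, 8-pt half-log series from 100 uM, 0.5% DMSO vehicle, duplicates. Readout: ABCB1 transcript by Fluidigm TaqMan qRT-PCR, housekeeping-normalized; bidirectional curve fit vs DMSO baseline.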
# [9] = read-out: ABC Transporter (ABCC3), ABCC3 (gene 8714); assay: LTEA_HepaRG_ABCC3: Life Technologies and Expression Analysis (LTEA) Assay for ABC Transporter (ABCC3) using HepaRG (AID 2283462)
# Summary of the method: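 Transcriptional change of ABCC3 in HepaRG after 48 h treatment, determined by qRT-PCR normalized to endogenous controls. Concentrations spanned eight half-log steps to 100 uM in 0.5% DMSO.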
# [10] = read-out: ABC Transporter (ABCB11), ABCB11 (gene 8647); assay: LTEA_HepaRG_ABCB11: Life Technologies and Expression Analysis (LTEA) Assay for ABC Transporter (ABCB11) using HepaRG (AID 2283463)
# Summary of the method: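 HepaRG, 48 h exposure, 8-pt half-log CRC top 100 uM, 0.5% DMSO vehicle, duplicates. Readout: TaqMan qRT-PCR of ABCB11 mRNA, housekeeping-normalized (ACTB/GAPDH/POLR2A). Bidirectional fit vs DMSO baseline.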
# [11] = read-out: ABC Transporter (ABCC2), ABCC2 (gene 1244); assay: LTEA_HepaRG_ABCC2: Life Technologies and Expression Analysis (LTEA) Assay for ABC Transporter (ABCC2) using HepaRG (AID 2283464)
# Summary of the method: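 After plating and 48 h culture, HepaRG medium is replaced with serum-free induction medium and chemicals are added (8 concentrations, max 100 uM, 0.5% DMSO) for 48 h. Total RNA then undergoes qRT-PCR for ABCC2 with housekeeping normalization.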
# [12] = read-out: Broad substrate specificity ATP-binding cassette transporter ABCG2 (Homo sapiens) (UniProt Q9UNQ0); assay: LTEA_HepaRG_ABCG2: Life Technologies and Expression Analysis (LTEA) Assay for ABC Transporter (ABCG2) using HepaRG (AID 2283465)
# Summary of the method: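 HepaRG, 48 h exposure, 8-pt half-log series from 100 uM, 0.5% DMSO vehicle, duplicates. Readout: ABCG2 transcript by qRT-PCR (Fluidigm array), housekeeping-normalized; bidirectional curve fit relative to DMSO baseline.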
# [13] = read-out: ATP-citrate lyase (ACLY), ACLY (gene 47); assay: LTEA_HepaRG_ACLY: Life Technologies and Expression Analysis (LTEA) Assay for ATP-citrate lyase (ACLY) using HepaRG (AID 2283466)
# Summary of the method: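 qRT-PCR readout of ACLY transcript after 48 h chemical treatment of HepaRG cells; expression normalized to three housekeeping genes. Eight-point half-log series, highest 100 uM, 0.5% DMSO vehicle. Gain or loss fitted against DMSO baseline.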
# [14] = read-out: Peroxisomal acyl-coenzyme A oxidase 1 (ACOX1) gene, ACOX1 (gene 51); assay: LTEA_HepaRG_ACOX1: Life Technologies and Expression Analysis (LTEA) Assay for Peroxisomal acyl-coenzyme A oxidase 1 (ACOX1) gene using HepaRG (AID 2283467)
# Summary of the method: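 HepaRG, 48 h chemical exposure, 8-pt half-log series from 100 uM top, 0.5% DMSO vehicle, duplicates. Readout: ACOX1 mRNA by Fluidigm qRT-PCR, housekeeping-normalized; bidirectional fit vs DMSO baseline.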
# [15] = read-out: Alkaline Phosphatase, Placental (ALPP) gene, ALPP (gene 250); assay: LTEA_HepaRG_ALPP: Life Technologies and Expression Analysis (LTEA) Assay for Alkaline Phosphatase, Placental (ALPP) gene using HepaRG (AID 2283468);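 as to AC50: differentiated human HepaRG liver cells in serum-free induction medium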
# Summary of the method: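 Using human liver HepaRG cells, chemicals are tested in duplicate over 48 h at half-log concentrations topping at 100 uM; phenobarbital 1 mM serves as induction control. ALPP mRNA change by qRT-PCR, bidirectional fit against vehicle.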
# [16] = read-out: Bcl-2 (BAD) gene, BAD (gene 572); assay: LTEA_HepaRG_BAD: Life Technologies and Expression Analysis (LTEA) Assay for Bcl-2 (BAD) gene using HepaRG (AID 2283469)
# Summary of the method: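 HepaRG, 48 h exposure, 8-pt half-log curve from 100 uM in 0.5% DMSO, duplicates. Readout: TaqMan qRT-PCR for BAD mRNA, housekeeping-normalised (ACTB/GAPDH/POLR2A); gain or loss fitted against DMSO baseline.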
# [17] = read-out: Bcl-2 (BAX) gene, BAX (gene 581); assay: LTEA_HepaRG_BAX: Life Technologies and Expression Analysis (LTEA) Assay for Bcl-2 (BAX) gene using HepaRG (AID 2283470)
# Summary of the method: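 Gene expression measured by Fluidigm qRT-PCR with three housekeeping genes for normalisation. HepaRG cells, plated 48 h beforehand, treated 48 h at up to 100 uM (8-point, half-log) in 0.5% DMSO. Bidirectional fitting versus DMSO.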
# [18] = read-out: adenosine kinase (ADK) gene, ADK (gene 132); assay: LTEA_HepaRG_ADK: Life Technologies and Expression Analysis (LTEA) Assay for adenosine kinase (ADK) gene using HepaRG (AID 2283471)
# Summary of the method: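 ADK expression quantified by qRT-PCR, normalised to three housekeeping genes, after 48 h exposure of HepaRG cells to eight concentrations (top 100 uM, half-log steps, duplicate, 0.5% DMSO). Up- or down-regulation fitted relative to vehicle.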
# Broad substrate specificity ATP-binding cassette transporter ABCG2 (Homo sapiens), sequence (Q9UNQ0 whole entry, looked up): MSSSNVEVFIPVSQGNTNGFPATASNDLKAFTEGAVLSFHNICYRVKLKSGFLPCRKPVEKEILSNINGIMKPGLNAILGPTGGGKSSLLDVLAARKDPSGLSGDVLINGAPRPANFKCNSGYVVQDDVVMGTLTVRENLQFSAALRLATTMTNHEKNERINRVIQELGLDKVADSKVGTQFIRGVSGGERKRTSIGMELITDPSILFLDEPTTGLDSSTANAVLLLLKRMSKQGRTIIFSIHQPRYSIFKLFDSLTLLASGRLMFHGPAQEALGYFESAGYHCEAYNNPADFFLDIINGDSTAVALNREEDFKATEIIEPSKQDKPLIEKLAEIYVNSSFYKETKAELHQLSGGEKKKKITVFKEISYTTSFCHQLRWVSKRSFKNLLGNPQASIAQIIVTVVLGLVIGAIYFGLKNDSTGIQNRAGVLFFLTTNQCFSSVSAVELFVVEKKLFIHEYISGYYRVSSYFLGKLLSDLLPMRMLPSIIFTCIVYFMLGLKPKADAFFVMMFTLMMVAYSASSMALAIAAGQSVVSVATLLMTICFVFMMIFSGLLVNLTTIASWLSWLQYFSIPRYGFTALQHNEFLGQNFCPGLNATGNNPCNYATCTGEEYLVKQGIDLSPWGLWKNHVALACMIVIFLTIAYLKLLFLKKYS
smiles,measurement,setting,value
CCN(Cc1cccc(S(=O)(=O)O)c1)c1ccc(C(=C2C=CC(=[N+](CC)Cc3cccc(S(=O)(=O)O)c3)C=C2)c2ccccc2S(=O)(=O)[O-])cc1,outcome,[1],inactive
same,outcome,[2],inactive
same,AC50,[3],32.2 µM (active)
same,outcome,[4],inactive
same,outcome,[5],inactive
same,outcome,[6],inactive
same,outcome,[7],inactive
same,outcome,[8],inactive
same,outcome,[9],inactive
same,outcome,[10],inactive
same,outcome,[11],inactive
same,outcome,[12],inactive
same,outcome,[13],inactive
same,outcome,[14],inactive
same,outcome,[15],inactive
same,outcome,[16],inactive
same,outcome,[17],inactive
same,outcome,[18],inactive
CCN(CC)C(=O)c1cc(S(=O)(=O)Cc2ccccc2)c(N2CCC(c3ccccc3)CC2)cc1N(CC)CCN(C)C,AC50,[1],30.2 µM (active)
same,AC50,[2],29.4 µM (active)
same,AC50,[3],7.21 µM (active)
same,outcome,[4],inactive
same,outcome,[5],inactive
same,outcome,[6],inactive
same,outcome,[7],inactive
same,AC50,[8],35.1 µM (active)
same,AC50,[9],31 µM (active)
same,outcome,[10],inactive
same,AC50,[11],30.8 µM (active)
same,outcome,[12],inactive
same,AC50,[13],4.57 µM (active)
same,AC50,[14],32.7 µM (active)
same,AC50,[15],31.5 µM (active)
same,outcome,[16],inactive
same,outcome,[17],inactive
CCCCCc1ccc(N)cc1,outcome,[1],inactive
same,outcome,[2],inactive
same,AC50,[3],28.8 µM (active)
same,outcome,[4],inactive
same,outcome,[5],inactive
same,outcome,[6],inactive
same,outcome,[7],inactive
same,outcome,[8],inactive
same,outcome,[9],inactive
same,outcome,[10],inactive
same,outcome,[11],inactive
same,outcome,[12],inactive
same,outcome,[13],inactive
same,outcome,[14],inactive
same,outcome,[15],inactive
same,outcome,[16],inactive
same,outcome,[17],inactive
same,outcome,[18],inactive
CC/C(=C(/CC)c1ccc(O)cc1)c1ccc(O)cc1,AC50,[1],91.7 µM (active)
same,AC50,[2],92.4 µM (active)
same,outcome,[3],inactive
same,AC50,[4],50 µM (active)
same,AC50,[5],74.8 µM (active)
same,outcome,[6],inactive
same,AC50,[7],76.9 µM (active)
same,AC50,[8],82.2 µM (active)
same,outcome,[9],inactive
same,outcome,[10],inactive
same,AC50,[11],78 µM (active)
same,AC50,[12],50 µM (active)
same,AC50,[13],50 µM (active)
same,AC50,[14],93.1 µM (active)
same,outcome,[15],inactive
same,outcome,[16],inactive
same,outcome,[17],inactive
same,AC50,[18],94.1 µM (active)
Oc1ccccc1,outcome,[1],inactive
same,outcome,[2],inactive
same,outcome,[3],inactive
same,outcome,[4],inactive
same,outcome,[5],inactive
same,outcome,[6],inactive
same,outcome,[7],inactive
same,outcome,[8],inactive
same,outcome,[9],inactive
same,outcome,[10],inactive
same,outcome,[11],inactive
same,outcome,[12],inactive
same,outcome,[13],inactive
same,outcome,[14],inactive
same,outcome,[15],inactive
same,outcome,[16],inactive
same,outcome,[17],inactive
same,outcome,[18],inactive
CC(=O)N1CCN(c2ccc(OC[C@H]3CO[C@](Cn4ccnc4)(c4ccc(Cl)cc4Cl)O3)cc2)CC1,AC50,[1],13.1 µM (active)
same,AC50,[2],11.8 µM (active)
same,AC50,[3],0.698 µM (active)
same,AC50,[4],74.2 µM (active)
same,AC50,[5],33.4 µM (active)
same,AC50,[6],12.5 µM (active)
same,AC50,[7],77.6 µM (active)
same,AC50,[9],91.8 µM (active)
same,AC50,[11],31.1 µM (active)
same,AC50,[12],4.05 µM (active)
same,AC50,[13],1.23 µM (active)
same,AC50,[14],18.1 µM (active)
same,outcome,[16],inactive
same,AC50,[17],11.8 µM (active)
same,AC50,[18],65 µM (active)
Cc1ccc2oc(CN(Cc3ccccc3)C(=O)Nc3c(F)cc(F)cc3F)c(-c3ccc(Cl)cc3)c2c1,AC50,[1],8.81 µM (active)
same,AC50,[2],59.5 µM (active)
same,AC50,[3],22 µM (active)
same,outcome,[4],inactive
same,outcome,[5],inactive
same,AC50,[6],8.78 µM (active)
same,outcome,[7],inactive
same,AC50,[8],19.7 µM (active)
same,outcome,[9],inactive
same,outcome,[10],inactive
same,AC50,[11],13.7 µM (active)
same,AC50,[12],17.6 µM (active)
same,outcome,[13],inactive
same,outcome,[14],inactive
same,outcome,[15],inactive
same,outcome,[16],inactive
same,outcome,[17],inactive
same,outcome,[18],inactive
